{"source": "ChEMBL document CHEMBL1201862", "about": "“PubChem BioAssay data set” (2004)", "note": "Among all 54,000 sequences or so, about 4,600 (8.5%) were called active. Rule as the data show it: active = GI50 up to about 1.1 µM and inactive = higher. This excerpt belongs to a sample that is enriched for actives. Measured potencies and affinities stand elsewhere.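 Results reflect a 48-hour exposure of cells in 96-well plates to compound at five concentrations. At the GI50, growth is halved.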", "data": [{"test_system": "LOX IMVI", "experiment": "NCI tumour cell line growth inhibition, 48 h", "units": {"GI50": "µM"}, "values": [{"substance": "CISPLATIN, CHEMBL11359", "GI50": 1.41}, {"substance": "[Bis(aminomethyl)dimethylsilane]tetrachloroplatinum(IV), CHEMBL2146190", "GI50": 7.48}, {"substance": "cis-Bis[[(trimethylsilyl)methyl]amino]tetrachloroplatinum(IV), CHEMBL2146191", "GI50": 5.48}, {"substance": "[Bis(aminomethyl)ethylmethylsilane]tetrachloroplatinum(IV), CHEMBL2146192", "GI50": 7.41}, {"substance": "[Bis(aminomethyl)tetramethylenesilane]tetrachloropaltinum(IV), CHEMBL2146189", "GI50": 3.26}, {"substance": "[Bis(aminomethyl)tetramethylenesilane]dichloropaltinum(II), CHEMBL2146205", "GI50": 22.3}, {"substance": "[Bis(aminomethyl)dimethylsilane]dichloroplatinum (II), CHEMBL2146201", "GI50": 38.6}, {"substance": "[Bis(aminomethyl)pentamethylenesilane]tetrachloropaltinum(IV), CHEMBL2146204", "GI50": 0.74}, {"substance": "[Bis(aminomethyl)pentamethylenesilane]dichloropaltinum(II), CHEMBL2146202", "GI50": 0.889}, {"substance": "mu-(1,7-nanodiamine-N,N')bis-(cis-aminedichloroplatimum (II)), CHEMBL2146215", "GI50": 12.6}]}]}
